Data on 94 molecules can be found in paper PMC4336329 (PLoS ONE, 2015).

The whole screen tested about 310,000 compounds, of which about 14,000 (4.5%) showed an effect of 50% or more. The effect is printed as a negative number. The sample holds strong results, similar compounds and a random draw of the others, so the mix is not that of the screen.
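Further: peak tail current of the secondary pulse compared with the same well before compound.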

Sequence of human ether-à-go-go-related gene (hERG) potassium channel (Q12809 whole entry, looked up): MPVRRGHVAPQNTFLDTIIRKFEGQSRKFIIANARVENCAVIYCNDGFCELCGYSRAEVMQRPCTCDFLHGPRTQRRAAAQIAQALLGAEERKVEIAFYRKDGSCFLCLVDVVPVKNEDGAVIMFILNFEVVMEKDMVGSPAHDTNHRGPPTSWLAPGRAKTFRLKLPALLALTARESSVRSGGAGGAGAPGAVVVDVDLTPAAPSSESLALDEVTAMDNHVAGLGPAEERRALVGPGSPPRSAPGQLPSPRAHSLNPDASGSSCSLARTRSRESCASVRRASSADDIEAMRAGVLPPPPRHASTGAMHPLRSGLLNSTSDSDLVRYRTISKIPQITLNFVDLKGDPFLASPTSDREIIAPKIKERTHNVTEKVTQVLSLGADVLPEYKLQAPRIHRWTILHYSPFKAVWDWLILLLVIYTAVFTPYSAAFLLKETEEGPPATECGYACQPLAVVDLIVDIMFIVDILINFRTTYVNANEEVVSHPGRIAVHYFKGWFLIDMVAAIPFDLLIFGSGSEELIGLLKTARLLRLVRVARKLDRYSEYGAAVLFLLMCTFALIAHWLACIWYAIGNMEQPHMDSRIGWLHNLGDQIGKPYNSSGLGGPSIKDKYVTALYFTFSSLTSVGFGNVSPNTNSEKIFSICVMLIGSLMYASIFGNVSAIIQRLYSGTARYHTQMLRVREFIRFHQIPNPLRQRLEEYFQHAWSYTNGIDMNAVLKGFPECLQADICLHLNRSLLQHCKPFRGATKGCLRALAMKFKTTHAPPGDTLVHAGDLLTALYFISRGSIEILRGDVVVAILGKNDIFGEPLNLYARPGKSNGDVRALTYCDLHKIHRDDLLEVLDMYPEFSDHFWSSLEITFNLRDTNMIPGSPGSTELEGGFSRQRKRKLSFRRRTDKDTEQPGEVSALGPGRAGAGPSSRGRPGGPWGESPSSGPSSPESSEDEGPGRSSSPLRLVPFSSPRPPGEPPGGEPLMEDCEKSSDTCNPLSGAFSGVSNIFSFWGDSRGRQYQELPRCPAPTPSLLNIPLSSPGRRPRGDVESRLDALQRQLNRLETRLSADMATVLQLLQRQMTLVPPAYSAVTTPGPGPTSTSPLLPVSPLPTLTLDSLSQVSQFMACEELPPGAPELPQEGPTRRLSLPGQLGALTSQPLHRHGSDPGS

The assay has as its target human ether-à-go-go-related gene (hERG) potassium channel (human, UniProt Q12809). As to the kind of experiment: primary screen, population patch clamp on CHO cells stably expressing hERG; higher = less effect of the substance.
As for `O=C(C1CCN(S(=O)(=O)c2ccc(Br)s2)CC1)N1CCN(c2ccccc2)CC1`, the “hERG current change (%, negative = inhibition) at 10uM” value is -10.5%.
Turning to `Cc1ccc(OCC(O)CN2CCN(CC(O)COc3ccc(C)cc3Cl)CC2)c(Cl)c1` (stereo not shown), the “hERG current change (%, negative = inhibition) at 10uM” value was -24.3%.
On to `O=C(CN(Cc1ccccc1)S(=O)(=O)c1ccc(F)cc1)NCc1ccccn1`, for which the “hERG current change (%, negative = inhibition) at 10uM” value is listed as -10.6%.
With `CC1CC(C)CN(CCOc2ccc(Br)cc2)C1.O=C(O)C(=O)O` (stereo not shown), the “hERG current change (%, negative = inhibition) at 10uM” value is recorded as -60.3%.
For `O=C(Cc1ccccc1)N/N=C/c1ccc(-c2ccc([N+](=O)[O-])cc2)o1` the value was 4.21%; for `Cc1nc2sccn2c(=O)c1S(=O)(=O)N1CCN(c2cccc(Cl)c2)CC1`, -0.478%; for `Cc1nc2ccc(Cl)cc2c(-c2ccccc2)c1C(=O)N(C)C.Cl`, -5.56%.
For `COCCn1c(C)cc(C(=O)COC(=O)c2ccc(-n3nc(C)cc3C)cc2)c1C` the value was 2.16%.
In the case of `COc1ccc(C(=O)c2c3ccc([N+](=O)[O-])cc3[n+]([O-])n2CCCC(N)=O)cc1` it was -34.6%.
In the case of `COc1ccc(-n2c(C)n[nH]c2=O)cc1OC`, the “hERG current change (%, negative = inhibition) at 10uM” value is listed as 10.7%.
Take `Cn1c2ccccc2c2nnc(SCC(=O)Nc3cccc(O)c3)nc21`: the “hERG current change (%, negative = inhibition) at 10uM” value stood at -45.6%.
For `CC1(C)CC(NC(=O)c2cccc(S(=O)(=O)N(Cc3ccccc3)c3ccccc3)c2)CC(C)(C)N1` the value was -45.3%; for `OC[C@@H]1CCCN1Cc1cn(-c2ccccc2)nc1-c1ccc2c(c1)OCO2`, -24.2%.
Take `O=C(CN1CCOCC1)NN=C(c1ccccc1)c1ccccc1`: the “hERG current change (%, negative = inhibition) at 10uM” value was 20.8%.
For the molecule `CCc1nnc(NC(=O)CSc2nnc(CNc3ccc(OC)cc3)n2CC)s1`, the “hERG current change (%, negative = inhibition) at 10uM” value is 13.1%.
For `Cc1cccc(-c2nc3ccccc3c(=O)n2NC(=O)c2ccc([N+](=O)[O-])c(C)c2)c1` the value was 14.5%.
For `Cc1nc(SC2CC(=O)N(c3ccccc3)C2=O)nc2c1CCCC2` (stereo not shown) the value was -3.22%.
`CCN(CC(=O)NCc1ccc(Cl)cc1)C(=O)c1ccc2cc(OC)ccc2c1`: the “hERG current change (%, negative = inhibition) at 10uM” value is recorded as 3.72%.
For `O=C(O)c1ccc(Cl)c(S(=O)(=O)N(Cc2ccccc2)c2ccc(F)cc2)c1` the value was 13.9%.
In the case of `Cc1c(NS(=O)(=O)c2ccc(Br)cc2)c(=O)n(-c2ccccc2)n1C` it was -6.03%.
Turning to `CC(=O)c1c(N2CCOCC2)nc(=S)n(-c2ccc([N+](=O)[O-])cc2)c1C`, the “hERG current change (%, negative = inhibition) at 10uM” value is given as -46.2%.
In the case of `c1ccc2c(c1)CCCN2Cc1nnnn1C1CCCC1` it was -3.84%; in that of `O=C(c1ccc(-c2cccc(C(F)(F)F)c2)o1)N1CCN(c2ccccc2O)CC1`, 17.1%; in that of `COc1ccc(C(=O)NCCc2cccc(Cl)c2)cc1OC1CCN(C(C)=O)CC1`, -16.1%.
In the case of `Cc1cc(S(=O)(=O)N2CCN(c3ccccc3C)CC2)ccc1F`, the “hERG current change (%, negative = inhibition) at 10uM” value worked out at 1.78%.
For `CN1CCN(c2nc(Nc3ccc(F)cc3)nc(Nc3ccc(F)cc3)n2)CC1` the value was -60.5%; for `O=C(NCCc1ccc(C(F)(F)F)cc1)C1CCC(=O)N(CCc2cccc(F)c2)C1` (stereo not shown), -51.4%.
Consider `CCCCCN(C(=O)CCC(=O)OCCOc1ccccc1Cl)c1c(N)n(CCCC)c(=O)[nH]c1=O`, for which the “hERG current change (%, negative = inhibition) at 10uM” value is -41.3%.
For `CCCCOc1ccc(/C=N/NC(=S)Nc2cccc(C)c2C)cc1` the value was -15.8%; for `NS(=O)(=O)c1ccc(OC(=O)CNC(=O)OCc2ccccc2)cc1`, 11%; for `Cc1ccc(C(=O)N2CC(=O)Nc3ccc(F)cc3C2c2ccccc2)cc1` (stereo not shown), -4.56%.
For `CCOC(=O)C1CCN(C(C(=O)NC2CCCC2)c2ccc(C)cc2)CC1` (stereo not shown) the value was -21.8%.
Regarding `CN1CCc2c(sc(NC(=O)c3ccc(S(=O)(=O)N4CCCCCC4)cc3)c2C(N)=O)C1`, the “hERG current change (%, negative = inhibition) at 10uM” value turned out to be 5.51%.
Turning to `O=C(CC(Nc1cccc(Cl)c1Cl)C(=O)OCC(=O)c1cccs1)c1ccccc1` (stereo not shown), the “hERG current change (%, negative = inhibition) at 10uM” value was -5.59%.
In the case of `CCC1CSC(Nc2ccc(C(=O)/C=C/c3ccc(OC)c(OC)c3)cc2)=N1` (stereo not shown), the “hERG current change (%, negative = inhibition) at 10uM” value is given as -52.4%.
Turning to `Cc1nc(N2CCN(C(=O)c3cccs3)CC2)c2c3c(sc2n1)CCCC3`, the “hERG current change (%, negative = inhibition) at 10uM” value is -63.8%.
For `COc1cc(/C=C(\C#N)C(=O)Nc2ccc3ccccc3c2)c([N+](=O)[O-])cc1OC`, the “hERG current change (%, negative = inhibition) at 10uM” value turned out to be 8.14%.
In the case of `CC(C)c1ccc(/C=N/N2CCCCC2)cc1.O=C(O)C(=O)O` it was -84.3%; in that of `COc1ccc(C(=O)/C=C2\Sc3ccccc3N2C)cc1`, 11.1%.
In the case of `COc1ccc(OC)c(NC(=O)Cc2coc3cc(C)cc(C)c23)c1` it was 1.9%.
For `CCOc1ccc(NC(c2ccccn2)c2oc(CO)cc(=O)c2O)cc1` (stereo not shown) the value was 5.43%.
Take `O=C(CN1CCN(S(=O)(=O)c2ccc(Cl)cc2)CC1)NC(=O)NC1CCCCC1`: the “hERG current change (%, negative = inhibition) at 10uM” value came out at -27.7%.
With `Cc1ccc(Cl)cc1N1CCN(C(=S)NCc2ccco2)CC1`, the “hERG current change (%, negative = inhibition) at 10uM” value was 37.1%.
Consider `O=C1CC(N2CCN(c3nc4ccccc4s3)CC2)C(=O)N1Cc1cccs1` (stereo not shown), for which the “hERG current change (%, negative = inhibition) at 10uM” value is reported as -62.3%.
As for `CC(C)(C)OC(=O)N1CCC(c2c(C(=O)NCC3CCN(C4CCCC4)C3)cnn2-c2ccccc2)CC1` (stereo not shown), the “hERG current change (%, negative = inhibition) at 10uM” value was -35.8%.
For `COc1ccc(CCNC(=O)c2cc3ccccn3n2)c(OC)c1OC` the value was -3.41%.
For `COc1ccc(CCNC(=O)C(=O)NCC2CCCO2)cc1` (stereo not shown) the value was -0.535%.
Turning to `c1ccc(-c2cn(C[C@H]3CC[C@@H]([C@@H]4CC[C@H](Cn5cc(-c6ccccc6)nn5)O4)O3)nn2)cc1`, the “hERG current change (%, negative = inhibition) at 10uM” value is -23.8%.
In the case of `O=C(Nc1ccc(S(=O)(=O)N2CCCCCC2)cc1)c1ccc(Br)o1` it was -14.5%; in that of `CC(C)CC[n+]1ccccc1/C=C/c1ccc(N(C)C)cc1.[I-]`, -71.3%.
In the case of `Cc1cc(OCc2cc(C(=O)N(C)CC3CCOCC3)no2)cc(C)c1Cl` it was -69%.
As for `Cn1c(NC(=O)c2ccc(F)cc2)nc2ccccc21`, the “hERG current change (%, negative = inhibition) at 10uM” value is reported as 21.5%.
Consider `O=C(NCCN1CCOCC1)c1cccc(S(=O)(=O)N2CCCCCC2)c1`, for which the “hERG current change (%, negative = inhibition) at 10uM” value worked out at 7.38%.
Take `O=C(CCCCCCN1C(=O)c2ccccc2C1=O)N1CCC(c2ccccc2)C1` (stereo not shown): the “hERG current change (%, negative = inhibition) at 10uM” value was -39.7%.
For `Cc1ccc2nc(C)c3c(c2c1)OC(C(C)(Cl)Br)C3` (stereo not shown), the “hERG current change (%, negative = inhibition) at 10uM” value is reported as -16.5%.
On to `COc1ccc(NC(=S)NCCc2ccc(F)cc2)c(OC)c1`, for which the “hERG current change (%, negative = inhibition) at 10uM” value was -19.4%.
On to `CCN(CC(=O)NCc1ccc(Cl)cc1)C(=O)/C=C/c1ccccc1`, for which the “hERG current change (%, negative = inhibition) at 10uM” value turned out to be -46%.
For `Cc1ccc(NCc2nnc(SCCN3CCCCC3)n2CC2CCCO2)cc1Cl` (stereo not shown) the value was -92.4%.
As to `COc1ccc2c(Cl)c(C(=O)NN)sc2c1`, the “hERG current change (%, negative = inhibition) at 10uM” value is on record as 7.88%.
In the case of `Nc1nnc(SCC(=O)NC2CCCCC2)n1-c1ccccc1` it was 6.78%; in that of `CCOC(=O)N1CCN(C(=O)c2cc3cc(C)ccc3[nH]2)CC1`, -7.43%.
In the case of `CSc1ccccc1OCc1cc(C(=O)NCCn2nc(C)cc2C)no1` it was -0.00922%.
For `Cc1ccc(S(=O)(=O)NNC(=O)c2ccoc2C)cc1` the value was -70.6%.
On to `COc1cccc(CC2(CO)CCN(Cc3ccc(NC(C)=O)cc3)CC2)c1`, for which the “hERG current change (%, negative = inhibition) at 10uM” value was -50.7%.
In the case of `COc1ccc(S(=O)(=O)Nc2ccc(C(F)(F)F)cc2)cc1OC` it was -12.4%; in that of `CC(=O)c1ccc(N2CCN(CC(O)COCc3ccco3)CC2)cc1` (stereo not shown), -56.3%; in that of `COc1ccc(-c2csc(N(CCCN3CCOCC3)C(=O)c3ccco3)n2)cc1.Cl`, -32.4%.
For the molecule `CC[C@]12CCCN3CCc4c(n(c5ccccc45)[C@@](O)(C(=O)OC)C1)[C@@H]32`, the “hERG current change (%, negative = inhibition) at 10uM” value is -80.9%.
As to `COc1ccc(-c2noc(CCCC(=O)Nc3cccnc3)n2)cc1OC`, the “hERG current change (%, negative = inhibition) at 10uM” value is given as -6.97%.
Regarding `COc1ccc(-c2c(-c3ccc(OCC(=O)NN)cc3O)n[nH]c2C(F)(F)F)cc1`, the “hERG current change (%, negative = inhibition) at 10uM” value is -5.25%.
`O=C(CN1C(=O)c2ccccc2C1=O)NN1C(=O)c2ccccc2C1=O`: the “hERG current change (%, negative = inhibition) at 10uM” value was found to be 1.18%.
Take `CCN(CC)CCCN=Cc1c(O)n(Cc2ccccc2)c(=O)c2ccccc12`: the “hERG current change (%, negative = inhibition) at 10uM” value is reported as -76.7%.
In the case of `Nc1nc(NCCCN2CCOCC2)nc(Nc2ccc(Cl)cc2)c1[N+](=O)[O-]` it was 7.65%; in that of `COC(=O)c1ccc(-c2c(-c3ccccc3)ncc3cc(F)ccc23)cc1`, 7.97%; in that of `O=C(NCc1ccccc1)C12CN(Cc3ccccc3)CC1C(c1ccc([N+](=O)[O-])cc1)=NO2` (stereo not shown), -67.1%.
For `Cc1ccccc1NC(=O)CN(C)S(=O)(=O)c1cccs1` the value was 2.52%; for `CCCCn1nnnc1NCc1cccnc1`, 8.93%.
On to `O=C(CSc1nc2ccccc2[nH]1)N1CCCCC1`, for which the “hERG current change (%, negative = inhibition) at 10uM” value is given as -2%.
For the molecule `CCc1ccc(N2CCN(CCNC(=O)Nc3ccccc3)CC2)cc1`, the “hERG current change (%, negative = inhibition) at 10uM” value was -21.1%.
With `O=C(O)CNC(=O)c1ccccc1NC(=O)c1ccco1`, the “hERG current change (%, negative = inhibition) at 10uM” value was 7.93%.
For `CC1(C)CC(CC(=O)Nc2ccc([N+](=O)[O-])cc2)C(=O)O1` (stereo not shown) the value was -22.5%; for `COC(=O)CCCNC(=O)CC1C(=O)NCCN1Cc1ccoc1` (stereo not shown), 22.1%.
With `NC(=O)c1cccnc1Oc1ccccc1`, the “hERG current change (%, negative = inhibition) at 10uM” value worked out at -30.8%.
With `COc1ccc(NC(=O)CN(C)C(=O)CCCNC(=O)c2ccc(Cl)cc2)cc1`, the “hERG current change (%, negative = inhibition) at 10uM” value is -30.8%.
Regarding `COC(=O)c1cc(S(=O)(=O)NCC2CCN(Cc3cccc(F)c3)CC2)cn1C`, the “hERG current change (%, negative = inhibition) at 10uM” value came to -18.5%.
Turning to `CC(=O)Nc1ccc(S(=O)(=O)NC2(C(F)(F)F)NC(=O)N(C3CCCCC3)C2=O)cc1` (stereo not shown), the “hERG current change (%, negative = inhibition) at 10uM” value is recorded as 2.87%.
In the case of `O=C(NNC(=S)NC(=O)c1ccccc1)c1ccc(O)cc1` it was 24.7%; in that of `O=C(COC(=O)c1ccccc1O)Nc1cc([N+](=O)[O-])ccc1Cl`, -21.5%.
As for `O=C(NCc1cccnc1)/C(=C/c1ccccc1)NC(=O)c1ccccc1`, the “hERG current change (%, negative = inhibition) at 10uM” value was -34.5%.
For `Cc1cc(C)cc(NC(=O)CN2CCc3ccccc3C2)c1` the value was -10.2%.
`Cn1c(N2CCC(C(N)=O)CC2)nc2c1c(=O)n(Cc1cccc(Br)c1)c(=O)n2C`: the “hERG current change (%, negative = inhibition) at 10uM” value is -64.7%.
Consider `O=C(N/C(=C/c1cccc([N+](=O)[O-])c1)C(=O)N1CCCC1)c1ccccc1`, for which the “hERG current change (%, negative = inhibition) at 10uM” value is recorded as -46%.
In the case of `CN(C)c1ccc(C(=S)N2CCCCCC2)cc1` it was -5.79%; in that of `O=C(O)/C=C\C(=O)Nc1ccc(N2CCN(c3cccc(Cl)c3)CC2)cc1`, 10.2%.
